Test [1] is described as follows: qHTS profiling of the MIPE4 collection as inhibitors of Plasmodium falciparum (3D7) proliferation (AID 743344).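 Further: scaled between DMSO vehicle wells and 0.29 µM artemisinin as full inhibition.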 The following applies: P. falciparum 3D7 in erythrocytes, SYBR Green DNA fluorescence, 72 h; at 28.5 µM unless noted. The method in brief:
(§1)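 Parasite DNA was quantified by SYBR Green I fluorescence (ex 485, em 535 nm) after overnight lysis in saponin/Triton buffer at room temperature. Cultures at 0.3% parasitemia and 2.5% hematocrit were first exposed to compound for 72 h at 37 C; signals were normalised to artemisinin (0.29 uM) and vehicle wells.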
A general note: qHTS replaces the single test concentration by a dilution series.

Test [2] in a line: qHTS profiling of the MIPE4 collection as inhibitors of Plasmodium falciparum (DD2) proliferation (AID 743345). As to conditions: P. falciparum Dd2 in erythrocytes, SYBR Green DNA, 72 h; at 28.5 µM unless noted. The method in brief: as §1
A short description of test [3]: qHTS profiling of the MIPE4 collection as inhibitors of Plasmodium falciparum (DD2) proliferation (Rep 2) (AID 743346). As to conditions: P. falciparum Dd2 in erythrocytes, SYBR Green DNA, 72 h; at 28.5 µM unless noted. The method, boiled down:
as §1

The nature of test [4]: qHTS profiling of the MIPE4 collection as inhibitors of Plasmodium falciparum (HB3) proliferation (AID 743347).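 Further: plate controls were DMSO vehicle wells for no effect and artemisinin wells for full effect.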 The following applies: P. falciparum HB3 in erythrocytes, SYBR Green DNA, 72 h; at 28.5 µM unless noted. The method, boiled down: as §1
A short description of test [5]: High-throughput drug toxicity screening in the BPDCN cell line Gen2.2 (AID 1224824).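 Further: cells exposed to compounds for 48 h before reading.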 As to conditions: Gen2.2 BPDCN cells; at 45.8 µM (top of the series) unless noted. The method in brief: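 Readout is ATP luminescence from Gen2.2 cells after two days of drug exposure in serum-containing medium at 37 °C. Values express percent activity, with vehicle defining full signal and 9.2 uM bortezomib defining zero.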

A short description of test [6]: High-throughput drug toxicity screening in the BPDCN cell line Cal-1 (AID 1224825). As to conditions: Cal-1 BPDCN cell viability, qHTS; at 45.8 µM (top of the series) unless noted. The method, boiled down:
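CellTiter-Glo luminescence after 48 h compound exposure; percent activity scaled with DMSO as 100% and bortezomib (9.2 uM final) as 0%. Cal-1 cells seeded at 500/well in RPMI, 10% FBS, no phenol red.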

The compound `O=C(CCCCCCNC(=O)c1cnc(N(c2ccccc2)c2ccccc2)nc1)NO` showed a parasite growth, % of DMSO control in test [1] of 5.31%. This compound registered a parasite growth remaining, % of DMSO control (lower = more inhibition) in test [2] of 7.75%. Also, in test [3], the parasite growth, % of control (lower = inhibition) amounted to 7.25%. For the same compound, the growth, % of control in test [4] came out at 11%. The cell viability, % of control (lower = more cytotoxic) in test [5] was 5.14%. The viability (% of control) in test [6] amounted to 3.58%.

In test [1], `CNC(=O)c1ccccc1Nc1nc(Nc2ccc(N3CCOCC3)cc2OC)ncc1Cl` displayed a parasite growth, % of DMSO control of 10.8%. The compound further displayed a parasite growth remaining, % of DMSO control (lower = more inhibition) in test [2] of 10.3%. In addition, the parasite growth, % of control (lower = inhibition) in test [3] came to 22.9%. This compound returned a growth, % of control in test [4] of 7.48%. For the same compound, in test [5], the cell viability, % of control (lower = more cytotoxic) worked out at 18.7%. Further, the viability (% of control) in test [6] amounted to 7.05%.

Compound `CC1(C)CC(=O)c2c(C(F)(F)F)nn(-c3ccc(C(N)=O)c(NC4CCC(OC(=O)CN)CC4)c3)c2C1` (configuration not stated) showed a parasite growth, % of DMSO control in test [1] of 7.32%. The compound also came in with a parasite growth remaining, % of DMSO control (lower = more inhibition) in test [2] of 8.43%. For the same compound, the parasite growth, % of control (lower = inhibition) in test [3] came to 11.6%. Moreover, the growth, % of control in test [4] was 4.41%. Moreover, the cell viability, % of control (lower = more cytotoxic) in test [5] stood at 1.95%. Further, the viability (% of control) in test [6] was 13.9%.

On to `CCCn1c(=O)c2[nH]c(-c3cnn(Cc4cccc(C(F)(F)F)c4)c3)nc2n(CC)c1=O`, for which the parasite growth, % of DMSO control in test [1] was determined as 62.2%. Further, the parasite growth remaining, % of DMSO control (lower = more inhibition) in test [2] was determined as 73.8%. The parasite growth, % of control (lower = inhibition) in test [3] is 43.2%. The same compound had a growth, % of control in test [4] of 51.8%. In addition, in test [5], the cell viability, % of control (lower = more cytotoxic) is 49.4%. For the same compound, in test [6], the viability (% of control) was 107%.

With `O=c1[nH]c(=O)n(C2CCCO2)cc1F` (configuration not stated), the parasite growth, % of DMSO control in test [1] was found to be 404% [at 57.5 µM]. Besides, the parasite growth remaining, % of DMSO control (lower = more inhibition) in test [2] came to 99.7% [at 57.5 µM]. Moreover, the parasite growth, % of control (lower = inhibition) in test [3] came to 110% [at 57.5 µM]. The compound also registered a growth, % of control in test [4] of 412% [at 57.5 µM]. In test [5], the cell viability, % of control (lower = more cytotoxic) worked out at 130% [at 92.2 µM]. Moreover, the viability (% of control) in test [6] was 116% [at 92.2 µM].

Compound `NC1(Cc2ccc(Cl)cc2)CCN(c2ncnc3[nH]ccc23)CC1` gave a parasite growth, % of DMSO control in test [1] of 19.2%. Moreover, the parasite growth remaining, % of DMSO control (lower = more inhibition) in test [2] came out at 31.6%. The parasite growth, % of control (lower = inhibition) in test [3] turned out to be 23.9%. The growth, % of control in test [4] was 5.59%. Further, the cell viability, % of control (lower = more cytotoxic) in test [5] is 12.2%. The viability (% of control) in test [6] amounted to 22.9%.

Take `COC(=O)Nc1nc2ccc(C(=O)c3ccc(F)cc3)cc2[nH]1`: the parasite growth, % of DMSO control in test [1] stood at 66.2%. The compound also returned a parasite growth remaining, % of DMSO control (lower = more inhibition) in test [2] of 96.2%. Also, in test [3], the parasite growth, % of control (lower = inhibition) turned out to be 69.2%. In test [4], the growth, % of control was determined as 61.7%. Moreover, the cell viability, % of control (lower = more cytotoxic) in test [5] is 78.4%. Besides, the viability (% of control) in test [6] stood at 25%.

Take `NCC(=O)Nc1ccc(-n2nc(C(F)(F)F)cc2-c2ccc3c(ccc4ccccc43)c2)cc1`: the parasite growth, % of DMSO control in test [1] amounted to 5.62%. In test [2], the parasite growth remaining, % of DMSO control (lower = more inhibition) came out at 8.46%. In addition, the parasite growth, % of control (lower = inhibition) in test [3] was found to be 12.2%. The compound further had a growth, % of control in test [4] of 4.19%. Also, the cell viability, % of control (lower = more cytotoxic) in test [5] amounted to 1.18%. Moreover, the viability (% of control) in test [6] turned out to be 0.933%.

In the case of `O=C(O)C1(Cc2cccc(Nc3nccs3)n2)CCC(Oc2cccc(Cl)c2F)CC1` (configuration not stated), the parasite growth, % of DMSO control in test [1] was found to be 63.9%. This compound also returned a parasite growth remaining, % of DMSO control (lower = more inhibition) in test [2] of 98.3%. In addition, in test [3], the parasite growth, % of control (lower = inhibition) turned out to be 59.5%. This compound also showed a growth, % of control in test [4] of 92%. The cell viability, % of control (lower = more cytotoxic) in test [5] is 88.8%. Also, the viability (% of control) in test [6] was determined as 33.8%.

Turning to `Nc1cccc(-c2cc3c(Oc4cccc(O)c4)ncnc3[nH]2)c1`, the parasite growth, % of DMSO control in test [1] is 33.1%. In test [2], this compound gave a parasite growth remaining, % of DMSO control (lower = more inhibition) of 86%. For the same compound, the parasite growth, % of control (lower = inhibition) in test [3] was determined as 52.9%. In test [4], this compound yielded a growth, % of control of 43.2%. The cell viability, % of control (lower = more cytotoxic) in test [5] came out at 115%. Further, in test [6], the viability (% of control) came to 9.2%.

For the compound `O=C1CCC[C@@H]2[C@H]3CCC[N+]4([O-])CCC[C@@H](CN12)[C@@H]34` (some centres not stated), in test [1], the parasite growth, % of DMSO control is 64.9%. In test [2], this compound had a parasite growth remaining, % of DMSO control (lower = more inhibition) of 33.8%. Further, the parasite growth, % of control (lower = inhibition) in test [3] came out at 61.6%. In test [4], the growth, % of control came to 68.6%. Also, the cell viability, % of control (lower = more cytotoxic) in test [5] was determined as 92.5%. In addition, the viability (% of control) in test [6] stood at 100%.

`NC(=O)c1cccc2cn(-c3ccc([C@@H]4CCCNC4)cc3)nc12` registered a parasite growth, % of DMSO control in test [1] of 12.4%. The parasite growth remaining, % of DMSO control (lower = more inhibition) in test [2] came to 11.3%. For the same compound, the parasite growth, % of control (lower = inhibition) in test [3] was determined as 25.3%. Besides, the growth, % of control in test [4] worked out at 6.74%. Further, the cell viability, % of control (lower = more cytotoxic) in test [5] turned out to be 116%. For the same compound, the viability (% of control) in test [6] was 5.94%.

These data come from PubChem BioAssay (NCATS).
